The record followed here is PubChem BioAssay (Tox21).

Active and inactive are the calls of the source. Calls come from the whole dose curve; as a rule, active = well fitted curve in the direction sought with a large enough effect in the repeat runs; inconclusive = weak or mixed curves; inactive = flat fitted curve, though single readings scatter.

The first assay is described as follows: qHTS assay to test for compound auto fluorescence at 590 nm (red) in HepG2 cells (AID 720674). The note with it: HepG2 autofluorescence, red 540/590 nm, 1 h; series mostly up to 46 µM. The procedure, abridged: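 1 hr compound incubation on HepG2 cells, 37 C, 5% CO2; plate read ex 540 nm / em 590 nm; intensities reported as Rose Bengal sodium equivalents.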
Turning to `COc1ccc(CCN(C)CCCC(C#N)(c2cc(OC)c(OC)c(OC)c2)C(C)C)cc1OC` (stereo not given), the molecule was called inactive.
Same read-out and setting: for `CC(C)(CC(=O)O)C(=O)O` the value was “inactive”.
On to `CS(=O)(=O)O`, for which the molecule was called inactive.
For `COc1nc(N)nc2c1ncn2[C@@H]1O[C@H](CO)[C@@H](O)[C@@H]1O`, the call was inactive.
For the molecule `CCN1CCC[C@H]1CNC(=O)c1cc(S(N)(=O)=O)ccc1OC`, the molecule was called inactive.
For the molecule `Oc1ccc(C2CNCCc3c2cc(O)c(O)c3Cl)cc1` (stereo not given), the molecule was classed as inactive.
As to `COC(=O)c1c(Cl)c(Cl)c(C(=O)OC)c(Cl)c1Cl`, the molecule was called inactive.
As to `OC[C@]1(O)OC[C@@H](O)[C@H](O)[C@@H]1O`, the result was inactive.
Turning to `CN1CCC(=C2c3ccccc3CC(=O)c3sccc32)CC1`, the molecule was called inactive.
With `Brc1c(NC2=NCCN2)ccc2nccnc12`, the molecule was called inactive.
In the case of `O=C1CC2CC1C1CCCC21` (stereo not given), the call was inactive.
Take `CC(C)(C)NCCNC(C)(C)C`: the molecule was called inactive.
Take `Cc1ccc(Cl)cc1Cl`: the molecule was classed as inactive.
Consider `CC[N+](C)(C)c1cccc(O)c1`, for which the molecule was called inactive.
Still for that read-out and setting: for `COC(=O)CC(C)=O` the value was “inactive”.

The nature of a further assay: qHTS assay to test for compound auto fluorescence at 535 nm (green) in HepG2 cells (AID 720675). As to conditions: green autofluorescence 485/535 nm, 1 h; series mostly up to 46 µM.
Consider `O=C[C@H](O)[C@@H](O)[C@H](O)[C@H](O)CO`, for which the molecule was classed as inactive.
In the case of `CCOC(=O)c1cccc(N)c1`, the result was inactive.
Take `CCO[Si](CCC1CCC2OC2C1)(OCC)OCC` (stereo not given): the outcome was inactive.
Still for that read-out and setting: for `NC(=O)c1cn(Cc2c(F)cccc2F)nn1` the value was “inactive”.
For the molecule `FC(F)OC(Cl)C(F)(F)F` (stereo not given), the outcome was inactive.
Regarding `CN1C(=O)N(C)C(O)C1O` (stereo not given), the result was inactive.
Still for that read-out and setting: for `O=C1NC(=O)[C@@]2(CCOc3ccc(F)cc32)N1` the value was “inactive”; for `CCOC(=O)c1c(C)n(C)c2ccc(O)cc12`, “inactive”.
In the case of `O=C(CCCN1CCC(O)(c2cccc(C(F)(F)F)c2)CC1)c1ccc(F)cc1`, the molecule was classed as inactive.
With `CC(C)c1cc2c(cc1S(=O)(=O)O)[C@@]1(C)CCC[C@@](C)(C(=O)O)[C@@H]1CC2`, the call was inactive.
For the molecule `CCN(Cc1ccncc1)C(=O)C(CO)c1ccccc1` (stereo not given), the molecule was called inactive.
On to `CC(=O)CC(C)C`, for which the result was inactive.
Turning to `CC(=O)OCC(=O)[C@@]1(O)CC[C@H]2[C@@H]3CCC4=CC(=O)CC[C@]4(C)[C@H]3C(=O)C[C@@]21C`, the molecule was classed as inactive.
Turning to `CC(=O)CC(C)(C)C1CCCCC1`, the call was inactive.
Turning to `CCc1ccc(O)c(OC)c1`, the molecule was called inactive.
Take `Cc1cc2c(cc1S(N)(=O)=O)S(=O)(=O)CCC2`: the outcome was inactive.
With `O=S(O)CO`, the molecule was classed as inactive.
For the molecule `CC(=O)OCC(CCn1cnc2cnc(N)nc21)COC(C)=O`, the call was inactive.
Take `Cc1c(O)cccc1O`: the molecule was classed as inactive.
Consider `c1cnc(N2CCN(Cc3ccc4c(c3)OCO4)CC2)nc1`, for which the molecule was classed as inactive.
Same read-out and setting: for `N=C(N)c1ccccc1` the value was “inactive”; for `N=c1nc(N2CCCCC2)cc(N)n1O`, “inactive”.
For the molecule `OCCCC1CCCCC1`, the molecule was called inactive.
As to `CC/C=C\CC/C=C/C(OCC)OCC`, the outcome was inactive.
Turning to `COCCCOCCCOC`, the call was inactive.
Still for that read-out and setting: for `COc1ccc(CCN(C)CCCC(C#N)(c2cc(OC)c(OC)c(OC)c2)C(C)C)cc1OC` (stereo not given) the value was “inactive”; for `CC(C)(CC(=O)O)C(=O)O`, “inactive”.
In the case of `CS(=O)(=O)O`, the result was inactive.
With `COc1nc(N)nc2c1ncn2[C@@H]1O[C@H](CO)[C@@H](O)[C@@H]1O`, the molecule was classed as inactive.
With `CCN1CCC[C@H]1CNC(=O)c1cc(S(N)(=O)=O)ccc1OC`, the result was inactive.
With `Oc1ccc(C2CNCCc3c2cc(O)c(O)c3Cl)cc1` (stereo not given), the molecule was classed as inactive.
Take `COC(=O)c1c(Cl)c(Cl)c(C(=O)OC)c(Cl)c1Cl`: the molecule was classed as inactive.
As for `OC[C@]1(O)OC[C@@H](O)[C@H](O)[C@@H]1O`, the molecule was classed as inactive.
`CN1CCC(=C2c3ccccc3CC(=O)c3sccc32)CC1`: the molecule was classed as inactive.
On the same count and under the same terms, for `Brc1c(NC2=NCCN2)ccc2nccnc12` the value was “inactive”; for `O=C1CC2CC1C1CCCC21` (stereo not given), “inactive”; for `CC(C)(C)NCCNC(C)(C)C`, “inactive”.
Turning to `Cc1ccc(Cl)cc1Cl`, the molecule was classed as inactive.
The same measure, in the same setting: the result for `CC[N+](C)(C)c1cccc(O)c1` reads “inactive”; that for `COC(=O)CC(C)=O`, “inactive”.

Another assay in a line: qHTS assay to test for compound auto fluorescence at 460 nm (blue) in HEK293 cells (AID 720678). The note with it: blue autofluorescence 405/460 nm; series mostly up to 46 µM. The gist of the method: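 HEK293 cells (2,000 per well, medium with 10% dialyzed FBS) attached for 4-5 hr at 37C, then received compound and stood overnight at 37C, 5% CO2. Blue fluorescence was read at Ex/Em 405/460 nm and expressed relative to triamterene.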
A general note: Quantitative high-throughput screening tests each substance at several concentrations.
For `O=C[C@H](O)[C@@H](O)[C@H](O)[C@H](O)CO`, the call was inactive.
`CCOC(=O)c1cccc(N)c1`: the molecule was called inactive.
The same measure, in the same setting: the result for `CCO[Si](CCC1CCC2OC2C1)(OCC)OCC` (stereo not given) reads “inactive”; that for `NC(=O)c1cn(Cc2c(F)cccc2F)nn1`, “inactive”.
On the same count and under the same terms, for `FC(F)OC(Cl)C(F)(F)F` (stereo not given) the value was “inactive”.
Still for that read-out and setting: the result for `CN1C(=O)N(C)C(O)C1O` (stereo not given) reads “inactive”; that for `O=C1NC(=O)[C@@]2(CCOc3ccc(F)cc32)N1`, “inactive”.
Turning to `CCOC(=O)c1c(C)n(C)c2ccc(O)cc12`, the outcome was inactive.
Take `O=C(CCCN1CCC(O)(c2cccc(C(F)(F)F)c2)CC1)c1ccc(F)cc1`: the result was inactive.
Still for that read-out and setting: the result for `CC(C)c1cc2c(cc1S(=O)(=O)O)[C@@]1(C)CCC[C@@](C)(C(=O)O)[C@@H]1CC2` reads “inactive”; that for `CCN(Cc1ccncc1)C(=O)C(CO)c1ccccc1` (stereo not given), “inactive”; that for `CC(=O)CC(C)C`, “inactive”.
Consider `CC(=O)OCC(=O)[C@@]1(O)CC[C@H]2[C@@H]3CCC4=CC(=O)CC[C@]4(C)[C@H]3C(=O)C[C@@]21C`, for which the outcome was inactive.
On to `CC(=O)CC(C)(C)C1CCCCC1`, for which the result was inactive.
Same read-out and setting: for `CCc1ccc(O)c(OC)c1` the value was “inactive”.
The same measure, in the same setting: for `Cc1cc2c(cc1S(N)(=O)=O)S(=O)(=O)CCC2` the value was “inactive”.
Take `O=S(O)CO`: the call was inactive.
Still for that read-out and setting: for `CC(=O)OCC(CCn1cnc2cnc(N)nc21)COC(C)=O` the value was “inactive”; for `Cc1c(O)cccc1O`, “inactive”; for `c1cnc(N2CCN(Cc3ccc4c(c3)OCO4)CC2)nc1`, “inactive”.
Consider `N=C(N)c1ccccc1`, for which the molecule was called inactive.
On the same count and under the same terms, the result for `N=c1nc(N2CCCCC2)cc(N)n1O` reads “inactive”; that for `OCCCC1CCCCC1`, “inactive”; that for `CC/C=C\CC/C=C/C(OCC)OCC`, “inactive”.
Turning to `COCCCOCCCOC`, the result was inactive.
For `COc1ccc(CCN(C)CCCC(C#N)(c2cc(OC)c(OC)c(OC)c2)C(C)C)cc1OC` (stereo not given), the result was inactive.
On the same count and under the same terms, the result for `CC(C)(CC(=O)O)C(=O)O` reads “inactive”.
For `CS(=O)(=O)O`, the molecule was classed as inactive.
For `COc1nc(N)nc2c1ncn2[C@@H]1O[C@H](CO)[C@@H](O)[C@@H]1O`, the call was inactive.
For `CCN1CCC[C@H]1CNC(=O)c1cc(S(N)(=O)=O)ccc1OC`, the molecule was called inactive.
Regarding `Oc1ccc(C2CNCCc3c2cc(O)c(O)c3Cl)cc1` (stereo not given), the molecule was classed as inactive.
Consider `COC(=O)c1c(Cl)c(Cl)c(C(=O)OC)c(Cl)c1Cl`, for which the molecule was classed as inactive.
As for `OC[C@]1(O)OC[C@@H](O)[C@H](O)[C@@H]1O`, the molecule was classed as inactive.
On the same count and under the same terms, for `CN1CCC(=C2c3ccccc3CC(=O)c3sccc32)CC1` the value was “inactive”; for `Brc1c(NC2=NCCN2)ccc2nccnc12`, “inactive”.
For `O=C1CC2CC1C1CCCC21` (stereo not given), the result was inactive.
Take `CC(C)(C)NCCNC(C)(C)C`: the result was inactive.
Regarding `Cc1ccc(Cl)cc1Cl`, the call was inactive.
On the same count and under the same terms, for `CC[N+](C)(C)c1cccc(O)c1` the value was “inactive”; for `COC(=O)CC(C)=O`, “inactive”.
